“And” between values parts separate entries of the source, which are not always exact repeats. Identical values can stand only once. Results filed as inconclusive are left out. A number with no mark means an inactive call. The source made the active and inactive calls. Calls follow the shape of the dose curve; as a rule, active = well fitted inhibition curve with a large enough effect; inconclusive = small, poorly fitted or top-dose-only effect, or effect the other way; inactive = flat fitted curve, though single readings scatter.
What follows are compounds tested against Thyroid hormone receptor beta (Homo sapiens) (UniProt P10828) (assay: Concentration Response Confirmation Assay for Inhibitors of the Interaction of Thyroid Hormone Receptor and Steroid Receptor Coregulator 2, Fluorescein Fluoroprobe). Conditions: TRbeta LBD / fluorescein-SRC2 peptide, fluorescence polarization, 5 h; series mostly up to 92.2 µM; activity, negative = inhibition: at the top concentration.
Thyroid hormone receptor beta (Homo sapiens), sequence (P10828 whole entry, looked up, the tested form may be a part): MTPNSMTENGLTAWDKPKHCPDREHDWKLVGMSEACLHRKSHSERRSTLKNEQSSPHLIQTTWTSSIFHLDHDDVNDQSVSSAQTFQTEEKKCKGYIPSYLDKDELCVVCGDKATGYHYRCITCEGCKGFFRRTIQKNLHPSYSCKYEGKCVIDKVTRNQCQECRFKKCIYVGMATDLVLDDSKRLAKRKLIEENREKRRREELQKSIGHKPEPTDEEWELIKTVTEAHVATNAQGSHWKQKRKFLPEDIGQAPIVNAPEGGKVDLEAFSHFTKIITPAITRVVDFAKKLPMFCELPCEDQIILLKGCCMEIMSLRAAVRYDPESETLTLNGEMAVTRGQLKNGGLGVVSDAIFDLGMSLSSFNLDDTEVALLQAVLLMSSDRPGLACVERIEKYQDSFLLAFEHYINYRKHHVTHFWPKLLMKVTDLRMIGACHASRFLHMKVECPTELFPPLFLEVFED
Excerpt: NIH Molecular Libraries Probe Production Network [MLPCN] NIH Chemical Genomics Center [NCGC] MLPCN Grant: DK058080 Assay Provider: R. Kip Guy, St. Jude Children's Research Hospital NCGC Assay Overview: Thyroid receptor (TR) regulates many homeostatic processes including basal metabolism, cardiovascular function, body weight, and lipid trafficking. TR modulators are potential therapeutics for obesity and hyperlipidemias but current thyroid analogs have undesirable side effects, particularly cardiac stimulation. To identify inhibitors that specifically prevent the interaction of TR with the steroid receptor coregulator 2 (SRC2), a fluorescence polarization assay was screened (Arnold et al., 2006). This assay detects interaction of the ligand-binding domain of human TRbeta with a fluorescein labeled SRC2 peptide, corresponding to a 20 amino acid region of the nuclear receptor interaction domain. Small molecule inhibitors that block the interaction of TR and SRC2 are detected by a decrease in fluorescence polarization. This assay is a confirmation assay for AID 1469. Arnold, L. A.; Estebanez-Perpina, E.; Togashi, M.; Shelat, A.; Ocasio, C. A.; McReynolds, A. C.; Nguyen, P.; Baxter, J. D.; Fletterick, R. J.; Webb, P.; Guy, R. K. A high-throughput screening method to identify small molecule inhibitors of thyroid hormone receptor coactivator binding. Sci STKE 2006, p 13.
NCGC Assay Protocol Summary: Five uL/well 0.6 uM TRbeta and 20 nM SRC2 Fluorescein in protein buffer (20mM Tris hydrochloride, 100mM NaCl, 10% glycerol, 1mM EDTA, 0.01% NP-40, 1mM DTT, 1uM T3 and 5% DMSO) was dispensed into black solid 1536-well plates (Grenier) using a solenoid-based dispenser. Following transfer of 23 nL compound or DMSO vehicle by a pin tool, the plates were centrifuged 15 s at 1000 RPM and incubated 5 hr at ambient temperature. The plates were read by an Envision (Perkin Elmer) to detect fluorescence polarization of SRC2 Fluorescein (480 nm excitation and 535 nm emission). Data were normalized to unbound (all components except TRbeta) and bound SRC2 Fluorescein controls. In this assay, we provide % activity data for each concentration as well as potencies for the active compounds. Keywords: NIH Roadmap, MLPCN, MLI, MLSMR, qHTS, NCGC, qHTS, thyroid hormone receptor, steroid receptor coactivator, fluorescence polarization
Compound `Cc1cc2c(NC(=O)Nc3ccccc3)cccc2nn1` has an activity, negative = inhibition of -4.49% [at 0.0112 µM]. Work on `C/C(=C\C(=O)c1ccccc1)Nc1ccc(O)cc1` yielded an activity, negative = inhibition of -2.06% [at 11.6 µM]. For `Cc1cc2ccccc2n1CCNC(=O)C(C)Oc1ccccc1` (stereo not given), the “activity, negative = inhibition” value was 7.35% [at 46.3 µM]. With `O=C(O)/C=C/C(=O)Nc1ccc(OC(F)(F)F)cc1Br` the Potency was 50.1 µM (active). With `CCOC(=O)c1cnc2nc(NCc3ccc(OC)c(OC)c3)[nH]n2c1=O` the “activity, negative = inhibition” value was -7.79%. In the case of `Cn1cc[nH]c1=S`, the “activity, negative = inhibition” value is reported as 2.33%. For `Cc1cccc(S(=O)(=O)c2cn(Cc3ccccc3)c3cc(N4CCC(C)CC4)c(F)cc3c2=O)c1`, the “activity, negative = inhibition” value was -4.12% [at 184 µM]. For `CCOc1ccc(C2=Cc3cc(OC)c(OC)cc3C(=C(Cl)Cl)O2)cc1`, the “activity, negative = inhibition” value was -14.6%. With `Cc1ccc(OC(=S)Nc2ccc(O)cc2)cc1` the “activity, negative = inhibition” value was 4.07%. With `Nc1cc(-c2ccncc2)c[nH]c1=O` the “activity, negative = inhibition” value was -4.86%. Compound `CC1(C)C(N(O)C(=O)Nc2ccc(Cl)cc2)N(c2ccc(Cl)cc2)C(=O)N1CC(=O)NN` (stereo not given) has an activity, negative = inhibition of -8.24% [at 11.6 µM]. For `CCCc1cc(=O)[nH]c(=S)[nH]1`, the “activity, negative = inhibition” value was 2.33%. In the case of `O=C(Nc1nc2ccc(Cl)cc2s1)c1ccc(N2CCCCC2)c([N+](=O)[O-])c1`, the “activity, negative = inhibition” value is reported as -12.4%. `Nc1cccnc1Sc1cc(Cl)c(Cl)cc1Cl` was tested, and the “activity, negative = inhibition” value was 6.55%. `O=c1[nH]c(Nc2ccccc2)cc2ccccc12` was tested, and the Potency was 25.1 µM (active). Work on `CCCCCCN=CC1=C(O)CC(C)(C)CC1=O` yielded an activity, negative = inhibition of 4.31% [at 0.0112 µM]. Work on `CC(=O)c1cccc(NC(=O)COC(=O)c2ccc(S(C)(=O)=O)c([N+](=O)[O-])c2)c1` yielded an activity, negative = inhibition of -8.61% [at 11.6 µM]. For `CN(C(=S)Nc1cccnc1)c1ccc(O)cc1`, the “activity, negative = inhibition” value was 11%. With `Cc1cc(N=Cc2c(O)ccc3ccccc23)no1` the activity, negative = inhibition was 1.5% [at 0.0112 µM]. For `O=c1cc(C23CC4CC(CC(C4)C2)C3)[nH][nH]1`, the “activity, negative = inhibition” value was -7.96%. With `CCCCOc1ccc(C(=O)CCN2CCCCC2)cc1` the Potency was 2.51 µM (active). With `CCOc1cc(C(c2c(C)[nH][nH]c2=O)c2c(C)[nH][nH]c2=O)ccc1OC(=O)c1cccc([N+](=O)[O-])c1` the Potency was 15.8 µM (active). For `Cc1nc2ccccc2n2c(O)c(CC(=O)O)cc12`, the Potency was 8.91 µM (active). In the case of `O=C(O)/C=C/C(=O)Nc1ccc(SC(F)(F)C(F)(F)C(F)(F)F)cc1`, the Potency is reported as 4.47 µM (active). `N/C(Cc1cccc2ccccc12)=N\OC(=O)c1cccs1` was tested, and the activity, negative = inhibition was -6.32% [at 5.76 µM]. `Cc1cc(C)cc(OCC(=O)NCCc2nc3ccccc3[nH]2)c1` was tested, and the “activity, negative = inhibition” value was -14.2% [at 184 µM]. `C=CC(=O)OCCOc1ccccc1` was tested, and the Potency was 50.1 µM (active). For `CCOc1cc(N2CCOCC2)c(OCC)cc1NC(C)C(=O)N1CCN(CC)CC1` (stereo not given), the “activity, negative = inhibition” value was -2.81%. `Cc1nc2c3cc(F)ccc3n(Cc3ccccc3F)c2s1` was tested, and the “activity, negative = inhibition” value was -12.6% [at 46.3 µM]. With `Cc1ccc2c(CC(=O)Nc3c(C(=O)c4ccc(F)cc4)oc4ccccc34)coc2c1C` the “activity, negative = inhibition” value was 22.5% [at 184 µM]. `CCCCOc1ccc(C(=O)CCN2CCOCC2)cc1` was tested, and the Potency was 3.55 µM (active). In the case of `CS(=O)(=O)c1ccc(C(=O)OCC(=O)NC(=O)C2CCCCC2)cc1[N+](=O)[O-]`, the Potency is reported as 5.01 µM (active). `Cc1ccccc1Nc1cc2ccccc2c(=O)[nH]1` was tested, and the Potency was 10 µM (active) and 28.2 µM (active). `C=CCSc1nnc2n(-c3ccccc3OC)c(=O)c3c4c(sc3n12)CCC4` was tested, and the “activity, negative = inhibition” value was 3.76% [at 46.3 µM]. For `COc1ccc(-c2nc(CS(=O)CC(=O)NCc3ccccn3)c(C)o2)cc1` (stereo not given), the Potency was 35.5 µM (active). `CN1CCc2ccc3c4c2[C@]1(C)Cc1cccc(c1-4)OCO3` was tested, and the Potency was 44.7 µM (active). In the case of `Cc1nnc(SCC(=O)Nc2ccc(N(C)C)cc2)[nH]c1=O`, the “activity, negative = inhibition” value is reported as 6.74% [at 184 µM]. `Cn1c(CCN2CCCCC2)nc2cc(NS(=O)(=O)c3ccc(Cl)cc3)ccc21` showed an activity, negative = inhibition of -6.74% [at 0.0112 µM]. For `COc1cc(NC(C)CCCN)c2ncccc2c1` (stereo not given), the “activity, negative = inhibition” value was -6.93% [at 184 µM]. `CN(CCO)c1nc(N)c2c(N)nc3c(c2c1C#N)CC(=O)N3C1CCCC1` gave an activity, negative = inhibition of -0.749% [at 11.6 µM].

— PubChem BioAssay AID1570 (National Center for Advancing Translational Sciences (NCATS), 2009)
